Common to all, as to assay: NCI-60 one-dose screen, 48 h (100 = growth as untreated, 0 = no growth, -100 = all killed)
Holding throughout (conditions): 10 µM

Assay [1] deals with T-47D breast.
The test system of assay [2] is BT-549 breast.
Assay [3] has as its system MDA-MB-435 melanoma.
In assay [4] the test system is SW-620 colon.
Assay [5] relates to MCF7 breast.
The test system of assay [6] is HCC-2998 colon.
The subject of assay [7] is KM12 colon.
The subject of assay [8] is HCT-116 colon.

Compounds without any hit were thinned out: in the full panel of roughly 83,000, 20% have a hit.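 A percent growth of 40 corresponds to 60% growth inhibition; 0 means no net growth; -100 means all cells died. Active threshold: below 10.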 Values without a mark were called inactive. Active and inactive are the calls of the source.

Take `CCC(CC)n1c(C)cc(=O)n1C(CC)CC`: the growth in assay [1] was 105%; in assay [2] it was 122%; in assay [3] it was 102%; in assay [4], 105%; in assay [5], 105%; in assay [6] it was 105%. Moreover, in assay [7], the growth was 115%.

In the case of `CC1=CC2C(C(O)CC3(C)C2CC(C)C32OCOC23COCO3)C2(C)C/C(=C/O)C(=O)C=C12` (stereo not given), the growth in assay [1] was 24.3%; in assay [2], 51.2%; in assay [3], 7.68% (active); in assay [4], 5.28% (active); in assay [5] it was 5.37% (active); in assay [6] it was 35%. In addition, the growth in assay [7] was 12%.

Regarding `CC(C)[N+]1(C)C2CC[C@@H]1CC(OC(=O)C(CO)c1ccccc1)C2` (stereo not given in full), the growth in assay [1] is 96.6%; in assay [2], 106%; in assay [3], 104%; in assay [4] it was 101%; in assay [5], 111%; in assay [6], 103%. In assay [7], the growth is 115%.

As to `COC(=O)c1c[nH]c2cc(OC(C)C)c(OC(C)C)cc2c1=O`, the growth in assay [1] was 103%; in assay [2] it was 112%; in assay [3], 106%; in assay [4], 105%; in assay [5] it was 84.8%; in assay [6] it was 104%. Besides, the growth in assay [7] was 106%.

For `CC(C)(C)OC(=O)N1CCc2c(sc3ncnc(N/N=C/c4ccccc4Br)c23)C1`, the growth in assay [1] is 41.5%; in assay [2], 92.3%; in assay [3], 77.9%; in assay [4], 55%; in assay [5], -12% (active); in assay [6], 92.3%. Also, the growth in assay [7] was 92.1%.

For the molecule `Fc1ccc(C(c2ccc(F)cc2)C(Cl)Cl)cc1`, the growth in assay [1] is 110%; in assay [2], 95.5%; in assay [3] it was 107%; in assay [5] it was 98%; in assay [8] it was 96.8%.

Consider `Cc1cc(C)nc(NS(=O)(=O)c2ccc(Nc3nc4nc(NCc5ccccc5)nc(-c5ccc(O)cc5)c4c(=O)[nH]3)cc2)n1`, for which the growth in assay [1] was 25.1%; in assay [2] it was 34%; in assay [3], 32.1%; in assay [4] it was 11.2%; in assay [5] it was 16.1%; in assay [6], 19.5%. Moreover, the growth in assay [7] was 29.6%.

With `O=[N+]([O-])c1ccc(NCSc2ccc(Cl)cc2)cc1`, the growth in assay [1] is 92.8%; in assay [2] it was 71.5%; in assay [3], 109%; in assay [5] it was 95%; in assay [8] it was 86.3%.

For the molecule `Cc1nn(-c2ccc(-c3ccc(OC(F)(F)F)cc3)cc2)c2nc(Cc3ccccc3)nc(N)c12`, the growth in assay [1] was 49%; in assay [2], 99.4%; in assay [3], 83.5%; in assay [4] it was 54.4%; in assay [5], 73.8%; in assay [6], 77.2%. Further, in assay [7], the growth is 79.6%.

As for `O=C(CSc1nnc(-c2ccc(Cl)cc2)o1)Nc1ccc(C(=O)/C=C/c2ccc(Cl)cc2)cc1`, the growth is 98.6% in assay [1]; 133% in assay [2]; 98.1% in assay [3]; 101% in assay [4]; 78% in assay [5]; 93.1% in assay [6]. In addition, in assay [7], the growth was 97.8%.

`COc1cccc2ccc(CC(O)(c3ccccc3)c3ccccc3)nc12`: the growth was 43.7% in assay [1]; 94.1% in assay [2]; 106% in assay [3]; 98.7% in assay [4]; 24.6% in assay [5]; 97.1% in assay [6]. Besides, in assay [7], the growth is 67.3%.

In the case of `CC(=O)/C(=C/c1ccc(Br)cc1)C(=O)c1ccccc1`, the growth is 86.5% in assay [1]; 96.9% in assay [2]; 65.9% in assay [3]; 58.2% in assay [4]; 43.4% in assay [5]; 58.6% in assay [7].

On to `CCc1ccc(C2=NN(c3ccc(S(C)(=O)=O)cc3)C(=O)CC2)cc1`, for which the growth in assay [1] was 41.4%; in assay [2], 21.9%; in assay [3] it was -24.3% (active); in assay [4], 12.4%; in assay [5], 26%; in assay [6], 46.6%. Also, in assay [7], the growth is 17.3%.

Turning to `COc1ccc(-c2nn(-c3cccc(Cl)c3)cc2C=C(C#N)C#N)cc1`, the growth in assay [1] was 21.1%; in assay [2] it was -34.8% (active); in assay [3], -68.5% (active); in assay [4] it was -2.25% (active); in assay [5] it was -11.6% (active); in assay [6] it was 8.75% (active). In assay [7], the growth is 4.48% (active).

Take `COc1cc(-c2nn(-c3cccc(NC(=O)CCN4CCN(Cc5ccccc5)CC4)c3)cc2-c2ccncc2)ccc1Cl`: the growth in assay [1] is 29.7%; in assay [2] it was 42.7%; in assay [3], -38.3% (active); in assay [4], 2.77% (active); in assay [5] it was 0.805% (active); in assay [6] it was -12.8% (active). For the same molecule, the growth in assay [7] is 9.7% (active).

`CNC(=O)c1cc(Oc2ccc3c(c2)sc2nc(-c4ccc(NC(=O)Nc5ccc(Cl)c(C(F)(F)F)c5)cc4)cn23)ccn1`: the growth in assay [1] was 19.4%; in assay [2], 75.7%; in assay [3], 91.1%; in assay [4] it was 103%; in assay [5] it was 82.6%; in assay [6], 102%. Besides, in assay [7], the growth was 83.5%.

On to `CC(=O)OC1CC2C(C)(C)CCC[C@]2(C)C2=C1C(O)=C(C(C)C)C(=O)C2=O` (stereo not given in full), for which the growth in assay [1] is 0.0935% (active); in assay [2], -21.9% (active); in assay [3], -37.9% (active); in assay [4] it was -51% (active); in assay [6], -76.1% (active); in assay [7], -77.7% (active).

With `CC(C)(O)CCl`, the growth in assay [1] was 116%; in assay [2], 116%; in assay [3], 102%; in assay [4], 99.5%; in assay [5] it was 100%; in assay [6] it was 109%. In addition, the growth in assay [7] was 107%.

Source of the values: PubChem BioAssay (NCI).
